Test results taken from PubChem BioAssay AID624330 (Southern Research Specialized Biocontainment Screening …, 2012).
Hit rate of the full screen: of about 340,000 compounds, about 2,100 (0.62%) were called active.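 Rule for the calls: active = first-screen hits whose inhibition reached a set limit at any dose in the follow-up dose series; inconclusive = inhibition above the set first-screen limit but never retested; inactive = the rest.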 Not all results are given here. Entries with a potency or affinity are not part of this list.

Each compound was assayed against Rac GTPase-activating protein 1 (Homo sapiens) (UniProt Q9H0H5) (assay: blockers of MgcRacGAP-driven Rac1 GTP hydrolysis – biochemical, ADP Hunter fluorescence, primary and confirmatory, confirmation (AID 624330;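 note: fluorescence reports GDP produced by GAP-driven GTP hydrolysis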)). Conditions: MgcRacGAP-stimulated Rac1 GTP hydrolysis, at 30 µM, stronger effect = higher value, GST-tagged Rac1 F28L mutant substrate.
Sequence of Rac GTPase-activating protein 1 (Homo sapiens) (Q9H0H5 whole entry, looked up): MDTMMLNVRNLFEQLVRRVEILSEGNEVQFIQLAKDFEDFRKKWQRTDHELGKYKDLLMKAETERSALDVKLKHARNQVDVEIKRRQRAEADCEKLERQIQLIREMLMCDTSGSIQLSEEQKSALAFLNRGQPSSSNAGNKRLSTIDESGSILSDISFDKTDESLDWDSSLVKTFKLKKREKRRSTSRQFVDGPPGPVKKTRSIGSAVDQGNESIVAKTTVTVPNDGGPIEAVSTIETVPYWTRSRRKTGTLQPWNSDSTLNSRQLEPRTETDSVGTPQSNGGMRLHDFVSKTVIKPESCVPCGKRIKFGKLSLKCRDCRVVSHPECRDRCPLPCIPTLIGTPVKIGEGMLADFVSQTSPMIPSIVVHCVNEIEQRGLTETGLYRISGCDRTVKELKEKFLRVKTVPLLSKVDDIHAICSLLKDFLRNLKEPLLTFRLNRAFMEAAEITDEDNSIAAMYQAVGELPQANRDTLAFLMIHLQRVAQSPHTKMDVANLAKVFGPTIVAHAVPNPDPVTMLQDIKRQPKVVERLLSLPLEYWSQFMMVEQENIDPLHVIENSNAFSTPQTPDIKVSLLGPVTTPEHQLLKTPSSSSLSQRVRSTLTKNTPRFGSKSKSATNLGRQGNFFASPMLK

inhibition, inactive:
CC(=O)c1ccc2ccccc2c1OC(=O)c1ccncc1 6.45%
CSc1sc(-c2ccnc(SCC(=O)C(C)(C)C)n2)c2c1C(=O)CC(C)(C)C2 13.4%
CCn1c(SCC(=O)Nc2ccc(F)cc2)nc2ccccc2c1=O 0.4%
Cc1ccc(C(=O)N2CCC(C(=O)NCc3ccco3)CC2)cc1 5.06%
COc1cc(OC)cc(C(=O)Nc2ncn[nH]2)c1 6.96%
COc1ccc(/C=N/N2C(=O)c3ccccc3C2=O)cc1 -3.67%
O=C1c2ccccc2C(=O)N1/N=C/c1ccc(O)c(O)c1O -97.2%
COc1cc(/C=N/N2C(=O)C3C4c5ccccc5C(c5ccccc54)C3C2=O)ccc1O (configuration not stated) 4.88%
O=C1C2C3C=CC(CC3)C2C(=O)N1/N=C/c1ccccc1O (configuration not stated) 3.85%
O=C1c2ccccc2C(=O)N1N=Cc1ccc2c(c1)OCO2 5.49%
O=C1C2C3C=CC(CC3)C2C(=O)N1/N=C/c1ccc(O)cc1 (configuration not stated) 1.46%
CC(NC(=O)C1CC(=O)N(c2ccc3c(c2)OCCO3)C1)c1ccccc1 (configuration not stated) 10.6%
C/C(=N\NC(=O)C(c1ccncc1)N1CCOCC1)c1ccc(Br)cc1 (configuration not stated) 5.86%
Cc1cccc(NC(=O)CN2C(=O)N/C(=C/c3cc(C)n(-c4cccnc4)c3C)C2=O)c1 -10.6%
COc1ccccc1C(CNC(=O)c1cccc(S(=O)(=O)N2CCCc3ccccc32)c1)N(C)C (configuration not stated) 4.28%
Cc1cc(C)nc(NS(=O)(=O)c2ccc(NC(=S)NC(=O)C(C)(C)C)cc2)n1 8.49%
CC(=O)N1CCc2cc(S(=O)(=O)NCCCOC(C)C)ccc21 2.11%
CC(=O)c1ccc(S(=O)(=O)N2CCC3(CC2)CC(=O)c2ccccc2O3)cc1 14.3%
O=S(=O)(c1cccs1)N1CCN(c2ccccc2Cl)CC1 1.05%
CC(=O)Nc1ccc(NC(=O)Cn2cnc3c(nnn3Cc3ccc(F)cc3)c2=O)cc1 1.41%
CN(C)CCOc1ccc2ccccc2c1 25.2%
c1ccc2cc(OCCOCCOc3ccc4ccccc4c3)ccc2c1 -0.76%
CC1=C(C)CC2(SC1)C(=O)N(c1ccccc1)N=C2N (configuration not stated) 15%
CC[C@@H](C)[C@@H](C(=O)N1CCN(C(=O)OC(C)(C)C)CC1)n1cc(CCCCNC(=O)OC(C)(C)C)nn1 7.52%
Cn1c(-c2ccc3c(c2)OCO3)cnc1NCc1ccccc1 30.7%
Cn1c(-c2ccc3c(c2)OCO3)cnc1NCc1cccc(O)c1 26.8%
COc1ccc(-c2cnc(NCc3cc4c(cc3[N+](=O)[O-])OCO4)n2C)cc1 28.1%
Cn1c(-c2ccc3c(c2)OCO3)cnc1NCc1ccc(Cl)cc1 27.4%
Cn1c(-c2ccc(F)cc2)cnc1NCc1cc2c(cc1[N+](=O)[O-])OCO2 27.6%
Cc1ccc(CNc2ncc(-c3ccc4c(c3)OCO4)n2C)cc1 30.1%
COc1ccccc1N1CCN(S(=O)(=O)c2ccc(NC(C)=O)cc2)CC1 7.69%
Cc1c(-c2ccccc2)nc2ccccc2c1C(=O)Oc1ccc([N+](=O)[O-])cc1 -7.74%
Cc1ccc(S(=O)(=O)N2CC3(O)CN(C(=O)OC(C)C)N(C(=O)OC(C)C)CC3(OC(=O)NC3CCCC3)C2)cc1 (configuration not stated) 9.25%
CC(=O)Nc1ccc(S(=O)(=O)NNC(=O)c2ccc([N+](=O)[O-])cc2)cc1 1.83%
COC(=O)CN1C(=O)C(O)(CC(=O)c2ccccc2)c2ccccc21 (configuration not stated) 9.4%
CC(C)(C)OC(=O)NCCCCCNC(=O)c1nc[nH]c1C(=O)NCC(=O)OCc1ccccc1 5.97%
CCN(CC1COc2ccccc2O1)C(=O)CN1C(=O)NC(C)(c2ccccc2)C1=O (configuration not stated) 1.68%
NC(=O)c1ccc(NC(=O)COC(=O)c2cccc(Oc3ccccc3)c2)cc1 -3.55%
CCOCCCNC(=S)N1CCCN(c2nc3cc(C)ccc3cc2C#N)CC1 10.8%
CN(C)c1ccc(/C=N/NC(=O)CNC(=O)c2ccc3c(c2)OCCO3)cc1 14.6%
O=C(N/N=C/c1ccc2c(c1)OCO2)/C(=C/c1ccc2c(c1)OCO2)NC(=O)c1ccccc1 -2.17%
O=C(N/N=C/c1ccc2c(c1)OCO2)c1ccc2c(c1)OCO2 9.83%
COc1cccc(/C=N/NC(=O)CNC(=O)c2ccc3c(c2)OCCO3)c1O 8.24%
COc1ccc(/C=N/NC(=O)CNC(=O)c2ccc3c(c2)OCCO3)cc1OC 12.1%
COc1ccc(/C=N/NC(=O)c2ccc3c(c2)OCO3)cc1 7.95%
O=C(CNC(=O)c1ccc2c(c1)OCCO2)N/N=C/c1ccc(Cl)cc1 13.2%
COc1ccc(/C=C(/NC(=O)c2ccccc2)C(=O)N/N=C/c2ccc3c(c2)OCO3)cc1OC 4.26%
CCOC(=O)C(NC(=O)c1ccc(OC)cc1)(Nc1cc(C)on1)C(F)(F)F (configuration not stated) 9.87%
Cc1ccccc1NC(=O)OCc1cccnc1Oc1ccc(Cl)cc1 10.3%
C/C(=N\NC(=O)c1cc(C)oc1C)c1ccc2c(c1)OCO2 6.44%
CN(C)CCCN(Cc1ccccc1)C(=S)Nc1cccc(C(F)(F)F)c1 3.49%
Cc1ccc2c(c1)NC(=O)C(CC(=O)Nc1ccc(CN3CCC(C)CC3)cc1)O2 (configuration not stated) 4.76%
Cc1[nH]c(N=Nc2ccccc2)nc1N=Nc1ccccc1 8.63%
Cc1ccccc1OCC(=O)Nc1ccccc1N1CCC(C)CC1 4.53%
O=C(C[n+]1ccc(-c2ccccc2)cc1)Nc1ccc([N+](=O)[O-])cc1 8.73%
COC(=O)C1=C(C)N(Cc2ccccc2)C(=NCCCCO)N[C@H]1c1cccc(C(F)(F)F)c1 10.7%
CC1(C)NS(=O)(=O)Oc2ccccc21 15.4%
